# Test results from PubChem BioAssay (EPA / NIEHS).
# A structure can be active in one record and inactive in another. The source made the active and inactive calls. How the source made its calls: active means hit-call score of the fitted dose curve at least 0.9, where 1 is the maximum; inactive means score below 0.9.
# Experiments:
# Conditions in all cases: mRNA level, 48 h; actives raise or lower the signal
# [1] = read-out: Bcl-2 (BAD) gene, BAD (gene 572); test: LTEA_HepaRG_BAD: Life Technologies and Expression Analysis (LTEA) Assay for Bcl-2 (BAD) gene using HepaRG (AID 2283469)
# In short: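 Activity values reflect up- or down-regulation of BAD mRNA in human HepaRG hepatic cells treated 48 h in serum-free medium, with eight-point half-log dosing capped at 100 uM and 0.5% DMSO vehicle.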
# [2] = read-out: Bcl-2 (BAX) gene, BAX (gene 581); test: LTEA_HepaRG_BAX: Life Technologies and Expression Analysis (LTEA) Assay for Bcl-2 (BAX) gene using HepaRG (AID 2283470)
# In short: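 Human HepaRG cells treated in duplicate for 48 h across eight concentrations (max 100 uM, 0.5% DMSO); BAX expression measured by qRT-PCR.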
# [3] = read-out: adenosine kinase (ADK) gene, ADK (gene 132); test: LTEA_HepaRG_ADK: Life Technologies and Expression Analysis (LTEA) Assay for adenosine kinase (ADK) gene using HepaRG (AID 2283471)
# In short: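 Differentiated HepaRG cells dosed 48 h in serum-free induction medium, 0.5% DMSO vehicle, eight half-log concentrations from 100 uM, in duplicate. ADK mRNA by TaqMan qRT-PCR normalised to ACTB, GAPDH, POLR2A; bidirectional fit versus DMSO.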
# [4] = read-out: Alpha-fetoprotein (AFP) gene, AFP (gene 174); test: LTEA_HepaRG_AFP: Life Technologies and Expression Analysis (LTEA) Assay for Alpha-fetoprotein (AFP) gene using HepaRG (AID 2283472)
# In short: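 Measures AFP mRNA change in HepaRG after 48 h chemical exposure (8 half-log concentrations, highest 100 uM, 0.5% DMSO). Fold change relative to DMSO, fitted in both directions.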
# [5] = read-out: Apolipoprotein A-V (APOA5) gene, APOA5 (gene 116519); test: LTEA_HepaRG_APOA5: Life Technologies and Expression Analysis (LTEA) Assay for Apolipoprotein A-V (APOA5) gene using HepaRG (AID 2283474)
# In short: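 HepaRG, 48 h chemical exposure in serum-free induction medium, 8-pt half-log series (top 100 uM), 0.5% DMSO vehicle, duplicates. Readout: APOA5 mRNA by qRT-PCR, housekeeping-normalized; bidirectional fit vs DMSO baseline.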
# [6] = read-out: Apoptosis regulator Bcl-2 (Homo sapiens) (UniProt P10415); test: LTEA_HepaRG_BCL2: Life Technologies and Expression Analysis (LTEA) Assay for Bcl-2 gene using HepaRG (AID 2283475)
# In short: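 Each chemical was tested in duplicate on HepaRG cultures held in serum-free induction medium for 48 h, highest concentration 100 uM with half-log dilutions. Transcript levels came from multiplexed qRT-PCR, normalised to housekeeping genes; activity was scored in either direction relative to DMSO.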
# [7] = read-out: Bcl-2 (BID) gene, BID (gene 637); test: LTEA_HepaRG_BID: Life Technologies and Expression Analysis (LTEA) Assay for Bcl-2 (BID) gene using HepaRG (AID 2283476)
# In short: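 Assay used HepaRG hepatic cells treated 48 h in serum-free medium with half-log dilutions from 100 uM. Endpoint: BID mRNA, qRT-PCR, normalized to ACTB/GAPDH/POLR2A.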
# Caspase-3 (Homo sapiens) = Caspase-3 (Homo sapiens) (UniProt P42574); test: LTEA_HepaRG_CASP3: Life Technologies and Expression Analysis (LTEA) Assay for cysteine-aspartic acid protease (CASP3) using HepaRG (AID 2283477)
# In short: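 HepaRG, 48 h exposure, 8 conc. (top 100 uM, half-log steps, duplicate), 0.5% DMSO vehicle; qRT-PCR of CASP3 transcript, housekeeping-normalised (ACTB/GAPDH/POLR2A); bidirectional curve fit vs DMSO baseline.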
# [8] = read-out: Cytochrome P450 (CYP1A2), CYP1A2 (gene 1544); test: LTEA_HepaRG_CYP1A2: Life Technologies and Expression Analysis (LTEA) Assay for Cytochrome P450 (CYP1A2) using HepaRG (AID 2283479)
# In short: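 HepaRG, 48 h exposure, top 100 uM, half-log 8-pt, 0.5% DMSO vehicle, duplicates. Readout: TaqMan qRT-PCR of CYP1A2 mRNA, housekeeping-normalized (ACTB/GAPDH/POLR2A). Gain/loss fit relative to DMSO baseline.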
# [9] = read-out: cysteine-aspartic acid protease (CASP8), CASP8 (gene 841); test: LTEA_HepaRG_CASP8: Life Technologies and Expression Analysis (LTEA) Assay for cysteine-aspartic acid protease (CASP8) using HepaRG (AID 2283480)
# In short: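 Concentration-response in duplicate up to 100 uM (half-log steps, 0.5% DMSO) on differentiated HepaRG cultures for 48 h. Expression change of CASP8 mRNA is determined by TaqMan qRT-PCR with housekeeping-gene normalization.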
# [10] = read-out: Cytochrome P450 (CYP2B6), CYP2B6 (gene 1555); test: LTEA_HepaRG_CYP2B6: Life Technologies and Expression Analysis (LTEA) Assay for Cytochrome P450 (CYP2B6) using HepaRG (AID 2283481)
# In short: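 Read-out is CYP2B6 mRNA by TaqMan qRT-PCR, normalized to three housekeeping genes and fitted bidirectionally against 0.5% DMSO baseline. Human HepaRG cells received test chemicals for 48 h, top concentration 100 uM, half-log dilutions.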
# [11] = read-out: Cytochrome P450 2C19 (Homo sapiens) (UniProt P33261); test: LTEA_HepaRG_CYP2C19: Life Technologies and Expression Analysis (LTEA) Assay for CYP2C19 using HepaRG (AID 2283482)
# In short: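 HepaRG, 48 h chemical exposure, 8-pt half-log series from 100 uM in 0.5% DMSO, duplicates. Readout: CYP2C19 mRNA by TaqMan qRT-PCR, housekeeping-normalized. Bidirectional fit vs DMSO baseline; phenobarbital 1mM as induction control.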
# CYP2C8 (gene 1558) = test: LTEA_HepaRG_CYP2C8: Life Technologies and Expression Analysis (LTEA) Assay for CYP2C8 using HepaRG (AID 2283483)
# In short: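 This is a transcriptional endpoint in HepaRG cultures: 48 h exposure, highest concentration 100 uM. CYP2C8 mRNA is quantified by TaqMan qRT-PCR.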
# CYP2C9 (gene 1559) = test: LTEA_HepaRG_CYP2C9: Life Technologies and Expression Analysis (LTEA) Assay for CYP2C9 using HepaRG (AID 2283484)
# In short: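 Eight-point concentration-response (highest 100 uM, half-log dilutions) in HepaRG cells for 48 h; CYP2C9 expression by qRT-PCR normalized to ACTB, GAPDH, POLR2A. Bidirectional fit, DMSO baseline.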
# CYP2E1 (gene 1571) = test: LTEA_HepaRG_CYP2E1: Life Technologies and Expression Analysis (LTEA) Assay for CYP2E1 using HepaRG (AID 2283485)
# In short: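 Assay uses 48 h exposure of HepaRG hepatic cells, eight concentrations to 100 uM. Expression of CYP2E1 is quantified by TaqMan qRT-PCR with ACTB, GAPDH and POLR2A normalization; curves fitted in both directions relative to vehicle.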
# CYP4A11 (gene 1579) = test: LTEA_HepaRG_CYP4A11: Life Technologies and Expression Analysis (LTEA) Assay for CYP4A11 using HepaRG (AID 2283486)
# In short: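 CYP4A11 transcript levels were quantified by TaqMan qRT-PCR after HepaRG human liver cells were treated for 48 hours with test chemicals (top 100 uM, half-log dilutions, 0.5% DMSO). Gain or loss of signal was fitted relative to DMSO.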
# [12] = read-out: Cytochrome P450 3A4 (Homo sapiens) (UniProt P08684); test: LTEA_HepaRG_CYP3A4: Life Technologies and Expression Analysis (LTEA) Assay for CYP3A4 using HepaRG (AID 2283487)
# In short: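 Differentiated HepaRG cells in serum-free induction medium exposed in duplicate for 48 h to 8 half-log concentrations up to 100 uM in 0.5% DMSO. CYP3A4 mRNA measured by qRT-PCR normalized to ACTB, GAPDH and POLR2A; bidirectional fit versus DMSO.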
# [13] = read-out: DNA damage-inducible transcript 3 (DDIT3), DDIT3 (gene 1649); test: LTEA_HepaRG_DDIT3: Life Technologies and Expression Analysis (LTEA) Assay for DNA damage-inducible transcript 3 (DDIT3) using HepaRG (AID 2283488)
# In short: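 Eight-point concentration-response (100 uM highest, half-log dilutions) in HepaRG, 48 h, duplicate wells. Endpoint: qRT-PCR mRNA, normalized (ACTB, GAPDH, POLR2A), bidirectional fitting with DMSO as baseline.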
# [14] = read-out: Cytochrome P450 (CYP24A1), CYP24A1 (gene 1591); test: LTEA_HepaRG_CYP24A1: Life Technologies and Expression Analysis (LTEA) Assay for Cytochrome P450 (CYP24A1) using HepaRG (AID 2283478)
# In short: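 qRT-PCR read-out: CYP24A1 transcript levels normalized to three housekeeping genes, bidirectional curve fits against 0.5% DMSO baseline. Human HepaRG cells treated 48 h with chemicals at eight concentrations from 100 uM in half-log steps.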
# BCL2L11 (gene 10018) = test: LTEA_HepaRG_BCL2L11: Life Technologies and Expression Analysis (LTEA) Assay for Bcl-2 (BCL2L11) gene using HepaRG (AID 2283473)
# In short: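 HepaRG, 48 h exposure, 8-pt half-log series from 100 uM in 0.5% DMSO, duplicates; qRT-PCR (Fluidigm TaqMan) for BCL2L11, housekeeping-normalized; bidirectional curve fit relative to DMSO baseline.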
# Apoptosis regulator Bcl-2 (Homo sapiens), sequence (P10415 whole entry, looked up): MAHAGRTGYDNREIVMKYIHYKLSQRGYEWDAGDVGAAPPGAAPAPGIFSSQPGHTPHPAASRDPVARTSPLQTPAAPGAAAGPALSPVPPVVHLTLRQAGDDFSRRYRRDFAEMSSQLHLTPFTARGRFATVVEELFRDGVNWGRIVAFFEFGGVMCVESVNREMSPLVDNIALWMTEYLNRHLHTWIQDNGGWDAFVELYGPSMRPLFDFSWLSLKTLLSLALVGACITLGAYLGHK
# Caspase-3 (Homo sapiens), sequence (P42574 whole entry, looked up): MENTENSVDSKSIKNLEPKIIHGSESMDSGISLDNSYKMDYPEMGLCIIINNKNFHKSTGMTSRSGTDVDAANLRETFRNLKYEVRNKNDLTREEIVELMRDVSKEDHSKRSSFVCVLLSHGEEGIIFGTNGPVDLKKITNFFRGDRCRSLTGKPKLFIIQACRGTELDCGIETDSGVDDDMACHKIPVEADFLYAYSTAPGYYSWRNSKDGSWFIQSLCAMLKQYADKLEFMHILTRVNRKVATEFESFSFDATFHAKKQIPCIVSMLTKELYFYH
# Cytochrome P450 3A4 (Homo sapiens), sequence (P08684 whole entry, looked up): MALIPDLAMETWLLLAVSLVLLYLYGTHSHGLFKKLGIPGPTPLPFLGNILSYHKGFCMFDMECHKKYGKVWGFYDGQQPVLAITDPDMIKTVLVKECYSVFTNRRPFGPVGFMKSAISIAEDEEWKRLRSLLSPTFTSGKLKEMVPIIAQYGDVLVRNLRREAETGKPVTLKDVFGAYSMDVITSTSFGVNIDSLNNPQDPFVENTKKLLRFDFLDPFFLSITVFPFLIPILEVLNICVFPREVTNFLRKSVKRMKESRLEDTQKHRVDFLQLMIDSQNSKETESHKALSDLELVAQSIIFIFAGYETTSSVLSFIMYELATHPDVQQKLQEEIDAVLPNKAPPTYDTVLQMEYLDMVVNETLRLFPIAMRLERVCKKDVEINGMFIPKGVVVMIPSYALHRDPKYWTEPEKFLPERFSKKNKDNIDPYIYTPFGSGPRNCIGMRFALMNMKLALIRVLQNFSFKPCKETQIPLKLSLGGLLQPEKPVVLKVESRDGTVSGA
# Cytochrome P450 2C19 (Homo sapiens), sequence (P33261 whole entry, looked up): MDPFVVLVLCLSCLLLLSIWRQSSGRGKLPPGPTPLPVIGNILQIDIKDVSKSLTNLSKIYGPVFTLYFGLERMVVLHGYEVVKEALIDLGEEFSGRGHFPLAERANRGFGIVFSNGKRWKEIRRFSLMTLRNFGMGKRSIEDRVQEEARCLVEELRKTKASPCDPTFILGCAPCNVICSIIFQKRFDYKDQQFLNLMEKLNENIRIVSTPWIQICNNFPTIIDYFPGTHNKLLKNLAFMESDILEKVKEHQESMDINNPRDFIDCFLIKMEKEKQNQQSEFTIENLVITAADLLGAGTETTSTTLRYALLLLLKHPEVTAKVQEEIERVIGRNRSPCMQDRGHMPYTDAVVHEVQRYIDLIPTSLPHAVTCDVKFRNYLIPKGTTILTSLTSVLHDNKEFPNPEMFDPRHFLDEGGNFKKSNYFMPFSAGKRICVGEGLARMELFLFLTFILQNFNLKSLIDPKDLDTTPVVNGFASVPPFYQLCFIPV
smiles,measurement,setting,value
O=C(O)c1nc(Cl)ccc1Cl,outcome,[1],inactive
same,outcome,[2],inactive
same,outcome,[3],inactive
same,outcome,[4],inactive
same,outcome,[5],inactive
same,outcome,[6],inactive
same,outcome,[7],inactive
same,outcome,Caspase-3 (Homo sapiens),inactive
same,AC50,[8],50 µM (active)
same,outcome,[8],inactive
same,outcome,[9],inactive
same,outcome,[10],inactive
same,outcome,[11],inactive
same,outcome,CYP2C8 (gene 1558),inactive
same,outcome,CYP2C9 (gene 1559),inactive
same,AC50,CYP2E1 (gene 1571),17.6 µM (active)
same,outcome,CYP2E1 (gene 1571),inactive
same,outcome,CYP4A11 (gene 1579),inactive
same,outcome,[12],inactive
same,outcome,[13],inactive
COP(=S)(OC)Oc1nc(Cl)c(Cl)cc1Cl,outcome,[1],inactive
same,outcome,[2],inactive
same,outcome,[3],inactive
same,outcome,[4],inactive
same,outcome,[5],inactive
same,outcome,[6],inactive
same,outcome,[7],inactive
same,outcome,Caspase-3 (Homo sapiens),inactive
same,outcome,[14],inactive
same,AC50,[8],66.5 µM (active)
same,outcome,[9],inactive
same,outcome,[10],inactive
same,outcome,[11],inactive
same,outcome,CYP2C8 (gene 1558),inactive
same,outcome,CYP2C9 (gene 1559),inactive
same,outcome,CYP2E1 (gene 1571),inactive
same,outcome,CYP4A11 (gene 1579),inactive
same,outcome,[12],inactive
same,outcome,[13],inactive
CC(C)Oc1cc(-n2nc(C(C)(C)C)oc2=O)c(Cl)cc1Cl,outcome,[1],inactive
same,outcome,[2],inactive
same,outcome,[3],inactive
same,AC50,[4],47.2 µM (active)
same,outcome,BCL2L11 (gene 10018),inactive
same,AC50,[5],32.4 µM (active)
same,AC50,[6],81.1 µM (active)
same,outcome,[7],inactive
same,outcome,Caspase-3 (Homo sapiens),inactive
same,outcome,[9],inactive
same,AC50,[10],90.5 µM (active)
same,AC50,[11],1.44 µM (active)
same,AC50,CYP2C8 (gene 1558),86.3 µM (active)
same,AC50,CYP2C9 (gene 1559),82.3 µM (active)
same,AC50,CYP2E1 (gene 1571),30.8 µM (active)
same,AC50,CYP4A11 (gene 1579),45.6 µM (active)
same,AC50,[12],1.04 µM (active)
same,AC50,[13],77.7 µM (active)
N#Cc1cc(Br)c(O)c(Br)c1,outcome,[1],inactive
same,outcome,[2],inactive
same,AC50,[3],6.14 µM (active)
same,AC50,[4],13.9 µM (active)
same,AC50,BCL2L11 (gene 10018),10.4 µM (active)
same,AC50,[5],21.2 µM (active)
same,AC50,[6],10 µM (active)
same,outcome,[7],inactive
same,AC50,Caspase-3 (Homo sapiens),7.76 µM (active)
same,AC50,[8],12.9 µM (active)
same,AC50,[9],23.6 µM (active)
same,AC50,[10],9.97 µM (active)
same,AC50,[11],13.9 µM (active)
same,AC50,CYP2C8 (gene 1558),25.3 µM (active)
same,AC50,CYP2C9 (gene 1559),14.4 µM (active)
same,AC50,CYP2E1 (gene 1571),17.1 µM (active)
same,AC50,CYP4A11 (gene 1579),26.6 µM (active)
same,AC50,[12],16.1 µM (active)
same,AC50,[13],68.3 µM (active)
COc1cnc(OC)n2nc(NS(=O)(=O)c3c(OCC(F)F)cccc3C(F)(F)F)nc12,outcome,[1],inactive
same,outcome,[2],inactive
same,outcome,[3],inactive
same,AC50,[4],50 µM (active)
same,outcome,BCL2L11 (gene 10018),inactive
same,outcome,[5],inactive
same,outcome,[6],inactive
same,outcome,[7],inactive
same,outcome,Caspase-3 (Homo sapiens),inactive
same,outcome,[14],inactive
same,outcome,[8],inactive
same,outcome,[9],inactive
same,AC50,[10],6.02 µM (active)
same,AC50,[11],10.8 µM (active)
same,outcome,CYP2C8 (gene 1558),inactive
same,outcome,CYP2C9 (gene 1559),inactive
same,AC50,CYP2E1 (gene 1571),30.2 µM (active)
same,AC50,CYP4A11 (gene 1579),11.5 µM (active)
same,AC50,[12],8.2 µM (active)
same,outcome,[13],inactive
COc1nc(NC(C)C)nc(NC(C)C)n1,outcome,[1],inactive
same,outcome,[2],inactive
same,outcome,[3],inactive
same,outcome,[4],inactive
same,outcome,BCL2L11 (gene 10018),inactive
same,outcome,[5],inactive
same,outcome,[6],inactive
same,outcome,[7],inactive
same,outcome,Caspase-3 (Homo sapiens),inactive
same,AC50,[8],44.9 µM (active)
same,outcome,[9],inactive
same,AC50,[10],6.01 µM (active)
same,AC50,[11],9.99 µM (active)
same,outcome,CYP2C8 (gene 1558),inactive
same,outcome,CYP2C9 (gene 1559),inactive
same,AC50,CYP2E1 (gene 1571),37 µM (active)
same,outcome,CYP4A11 (gene 1579),inactive
same,AC50,[12],7.19 µM (active)
same,outcome,[13],inactive
